Most compounds without a hit are left out; they make up all but 1.8% or so of the library.
LYPLA1 inh: LYPLA1 inhibitors, primary screen, counter-screen for PME1 inhibitor project, biochemical, fluorescence polarization, FP-Rh probe ABPP; Acyl-protein thioesterase 1 (Homo sapiens), O75608; recombinant LYPLA1; inhibition, % at 5.9 µM; 320,000 compounds, 0.16% hits; AID 2174, 2009;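 active = inhibition above the mean of all tested compounds plus 3 SD, set per campaign, cut at about 14% in these data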;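 also: inhibitors block serine hydrolase probe labeling of LYPLA1 so polarization falls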
LYPLA2 counter: LYPLA2 inhibitors, primary screen, counter-screen for PME1 inhibitor project, biochemical, fluorescence polarization, FP-Rh probe ABPP. Acyl-protein thioesterase 2 (Homo sapiens), O95372. 320,000 compounds, 0.38% hits. recombinant LYPLA2. inhibition, % at 5.9 µM;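 active = inhibition above the screen-wide mean plus 3 SD, limit set per campaign, cut at about 26% in these data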
GSTO1 inh: inhibitors of recombinant GSTO1, primary screen, counter-screen for RBBP9 inhibitor project, biochemical, fluorescence polarization; Glutathione S-transferase omega-1 (Homo sapiens), P78417; activity-based probe fluorescence polarization; inhibition, % at 5.96 µM; 300,000 compounds, 1.1% hits; AID 1974, 2009;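 active = inhibition above the campaign mean inhibition plus 3 SD, cut at about 35% in these data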
PAD4 FP inh: human PAD4 inhibitors, primary screen, biochemical, fluorescence polarization, 1536-well format | AID 485272, 2010 | recombinant PAD4, RCA probe fluorescence polarization | Protein-arginine deiminase type-4 (Homo sapiens), Q9UM07 | 330,000 compounds, 0.41% hits | inhibition, % at 6.36 µM;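 active = percent inhibition above a cutoff equal to the mean of all tested compounds plus 3 SD, cut at about 15% in these data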
Target sequence (Q9UM07 whole entry, looked up): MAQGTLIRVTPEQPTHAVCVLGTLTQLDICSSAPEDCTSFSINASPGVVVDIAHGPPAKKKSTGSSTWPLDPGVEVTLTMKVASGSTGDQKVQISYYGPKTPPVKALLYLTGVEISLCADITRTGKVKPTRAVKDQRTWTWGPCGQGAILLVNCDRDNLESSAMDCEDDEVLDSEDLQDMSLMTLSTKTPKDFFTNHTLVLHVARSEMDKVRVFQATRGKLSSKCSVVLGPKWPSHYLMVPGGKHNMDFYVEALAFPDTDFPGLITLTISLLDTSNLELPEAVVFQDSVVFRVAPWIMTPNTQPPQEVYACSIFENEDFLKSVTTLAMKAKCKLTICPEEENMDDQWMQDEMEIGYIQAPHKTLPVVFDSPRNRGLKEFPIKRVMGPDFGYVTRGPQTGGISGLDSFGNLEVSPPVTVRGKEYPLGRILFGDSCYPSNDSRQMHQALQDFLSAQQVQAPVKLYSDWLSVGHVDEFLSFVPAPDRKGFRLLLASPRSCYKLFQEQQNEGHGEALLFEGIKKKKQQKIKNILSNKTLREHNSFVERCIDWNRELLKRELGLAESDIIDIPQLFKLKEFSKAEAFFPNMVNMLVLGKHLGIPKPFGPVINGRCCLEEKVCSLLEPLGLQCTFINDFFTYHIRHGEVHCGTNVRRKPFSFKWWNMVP
Fam108B counter: mouse Fam108B serine hydrolase inhibitors, primary screen, counter-screen for RBBP9 inhibitor project, biochemical, fluorescence polarization; recombinant Fam108B, FP-Rh probe fluorescence polarization; inhibition, % at 9.51 µM; 300,000 compounds, 0.33% hits;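 active = inhibition above the screen mean inhibition plus 3 SD, computed separately per campaign, cut at about 18% in these data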;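 also: inhibitors lower polarization as less probe binds the enzyme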
PME-1 inh: PME-1 inhibitors via competitive probe labeling, primary screen, biochemical, fluorescence polarization, FP-Rh probe, HTS. inhibition, % at 5.9 µM. 320,000 compounds, 0.53% hits. recombinant PME-1. AID 2130, 2009. Protein phosphatase methylesterase 1 (Homo sapiens), Q9Y570;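 active = inhibition above the campaign mean of all compounds plus 3 SD, cut at about 26% in these data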;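 also: competitive labeling of PME-1 active site by serine hydrolase directed probe; inhibitors block probe labeling so polarization falls and inhibition rises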
GSTO1 inh conf: GSTO1 inhibitor hit confirmation, counter-screen for RBBP9 inhibitor project, biochemical, fluorescence polarization, triplicate. recombinant GSTO1, probe fluorescence polarization. AID 2176, 2009. inhibition, % at 5.96 µM. shares compounds with GSTO1 inh. 2,400 compounds, 54% hits;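 active = inhibition above the primary screen's cutoff, its mean inhibition plus 3 SD, cut at about 35% in these data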;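 also: loss of polarization as inhibitors block binding of rhodamine sulfonate ester activity probe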
GSTO1 recomb ABPP: inhibitors of purified human GSTO1, late-stage follow-up, biochemical, gel ABPP, SE-Rh probe, percent inhibition; shares compounds with GSTO1 inh; recombinant GSTO1, gel ABPP SE-Rh probe fluorescence; inhibition, % at 1 µM; 130 compounds, 30% hits;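 active = inhibition of the enzyme GSTO1 above about 75%, limit read from the data; inactive = inhibition below that limit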
Of the large screens only hits and unclear results are named; the others gave an inactive call (follow-up assays come after a bar, where shown).

O=C(CSc1nc2ncc(Br)cc2[nH]1)Nc1ccc2c(c1)OCO2	GSTO1 inh 45.4 | GSTO1 inh conf 53.4
COc1ccc(-n2nc3c(c2NC(=O)CCl)CSC3)cc1	GSTO1 inh 88 | GSTO1 inh conf 92
Cc1ccc(C)c(S(=O)(=O)N2CCCC2CNC(=O)C(=O)NC2CCCC2)c1 (centres undefined)	none
CC(=O)Nc1ccc2c(c1)C(=O)c1ccccc1C2=O	none
O=C(CNC(=O)c1ccco1)N=Nc1c(O)[nH]c2ccc([N+](=O)[O-])cc12	GSTO1 inh 50 | GSTO1 inh conf 62
ClCc1cc2ccccc2nc1Cl	GSTO1 inh 43.0 | GSTO1 inh conf 94.8 | GSTO1 recomb ABPP inactive
COc1ccc(NC(=O)Nc2ccc(OC)cc2)cc1	none
O=C(O)c1ccc(-c2nc(-c3ccccc3)c(-c3cccs3)[nH]2)cc1	none
O=C(CNC(=O)c1n[nH]c2ccccc12)Nc1ccc(F)c(F)c1F	none (no result: LYPLA1 inh, LYPLA2 counter, GSTO1 inh, Fam108B counter, PME-1 inh)
CCOc1ccc(-n2c(C)cc(C(=O)CCl)c2C)cc1	GSTO1 inh 93.6 | GSTO1 inh conf 100.4
COc1ccc(CCN2CC(C(=O)N(C)CC(=O)Nc3cccc(F)c3)CC2=O)cc1OC (centres undefined)	none
O=C1CC(c2ccccc2)CC(O)=C1C=Nc1ccc(O)cc1 (centres undefined)	GSTO1 inh 56 | GSTO1 inh conf inactive
O=C(CSc1ccccn1)N1CCN(c2ncc(C(F)(F)F)cc2Cl)CC1	none
Oc1ccc(-c2csc(-c3cccnc3)n2)cc1O	GSTO1 inh 59 | GSTO1 inh conf inactive
Oc1ccc(C2CNCc3sccc32)cc1O (centres undefined)	GSTO1 inh 48.5 | GSTO1 inh conf inactive
N#CC(=C=[N-])c1nc2ccccc2nc1-[n+]1cccc(NC(=O)c2cccs2)c1	GSTO1 inh 54.4 | GSTO1 inh conf inactive
O=C(CNC(=O)c1cccnc1)N=Nc1c(O)[nH]c2c(Br)cc(Br)cc12	GSTO1 inh 85 | GSTO1 inh conf 41
CCOc1ccc(NS(=O)(=O)c2ccc3[nH]cc(C(=O)NCC4CCCO4)c(=O)c3c2)cc1 (centres undefined)	none
Cc1c(CC(=O)O)c(=O)oc2cc(OCc3ccc(Cl)cc3)ccc12	none
Cc1ccc(NS(=O)(=O)c2cc(C(=O)Nc3cccc([N+](=O)[O-])c3)ccc2C)cc1	none
CCOC(=O)C1CCCN(C(=O)CCCn2c(=O)c3cccn3c3cccnc32)C1 (centres undefined)	none
CC(Sc1nnc(-c2ccccc2F)n1C1CC1)C(=O)NC(N)=O (centres undefined)	none
COc1ccc(NC(=O)CSc2nnnn2C2CCCCC2)cc1	none
O=S1(=O)[C@H]2C[C@H](CO)O[C@@]2(CO)CN1Cc1ccc(-c2ccc(F)cc2)cc1	none (no result: LYPLA1 inh, LYPLA2 counter, GSTO1 inh, Fam108B counter, PME-1 inh)
O=C(CCl)NC1(C(F)(F)F)C(=O)Nc2c1c(=O)[nH]c(=O)n2-c1ccccc1 (centres undefined)	GSTO1 inh 66.9 | GSTO1 inh conf 71.3
O=C1CCN(Cc2ccccc2)CCN1[C@H](COc1ccccc1)c1ccccc1	GSTO1 inh 83 | GSTO1 inh conf inactive
O=[N+]([O-])c1cc(Cl)c2cccnc2c1O	none
O=C(c1cc(COc2ccc(F)cc2Cl)on1)N1CCCCCC1	none
O=C(OCn1ncc(Cl)c(Cl)c1=O)c1ccc(F)cc1	GSTO1 inh 44.3 | GSTO1 inh conf inactive
Cc1ccc(NC(=O)c2cccc(S(=O)(=O)N3CCN(c4ccc(F)cc4)CC3)c2)nc1	none
Cc1ccc(N=Cc2ccc(N(C)C)cc2)cc1	none
NC1=NC(=O)C(Cc2ccc(Br)cc2)S1 (centres undefined)	none
C/C(=N\Nc1nc2ccccc2c(=O)n1O)c1ccco1	GSTO1 inh 67.4 | GSTO1 inh conf inactive
Nc1c(N)c2ccccc2oc1=O	none
CCN1CCN(C(=O)c2ccc(Cl)c(S(=O)(=O)N(C)c3ccccc3)c2)CC1	none (no result: GSTO1 inh, Fam108B counter)
O=C(Nc1ccc(/C=C/c2nc3ccccc3o2)cc1)c1ccc(F)cc1	none
Oc1c(C=NCc2ccc(F)cc2)[nH]c2ccc(Br)c(Cl)c12	GSTO1 inh 48 | GSTO1 inh conf inactive
O=c1oc2ccccc2c2oc3cc(O)c(O)cc3c12	GSTO1 inh 48.9 | GSTO1 inh conf inactive
COC(=O)c1c(NC(=O)C(C)C)sc(C(=O)N2CCOCC2)c1C	none
Cc1ccc(NC(=O)Cn2c(=O)c(C)nc3ccccc32)cc1	none
Nc1nnc2c(n1)CCCC2	GSTO1 inh 66.8 | GSTO1 inh conf inactive
CCCOC(=O)CSC1=C(C#N)C(c2ccccc2OCC)C(C#N)C(=O)N1 (centres undefined)	GSTO1 inh 71 | GSTO1 inh conf inactive
COc1ccc(Br)cc1-c1nc(CCl)cs1	GSTO1 inh 72.5 | GSTO1 inh conf 97.1 | GSTO1 recomb ABPP inactive
CC(=O)C1=C(O)C(=O)N(c2ccc(S(N)(=O)=O)cc2)C1c1cccc([N+](=O)[O-])c1 (centres undefined)	none
COC(=O)c1ccc(-c2ccc(C(c3c(C)[nH][nH]c3=O)c3c(C)[nH][nH]c3=O)o2)cc1	GSTO1 inh 38 | GSTO1 inh conf inactive
CC(C)CC(NS(=O)(=O)c1ccccc1)C(=O)O (centres undefined)	none
Cc1cccc(C)c1NC(=O)CN1CCN(C(=O)c2ccc(OCc3cn4ccccc4n3)cc2)CC1	none (no result: LYPLA1 inh, LYPLA2 counter, GSTO1 inh, Fam108B counter, PME-1 inh)
Oc1cccc(/C=N/NC(=S)NCCN2CCOCC2)c1O	GSTO1 inh 88 | GSTO1 inh conf 58
CC(C)(C)c1ccc(OCCC(=O)OCC(=O)N2c3ccccc3NC(=O)C2(C)C)cc1	none
C[C@H]1CN=C(Nc2ccccc2)N1CCC1CCCC1	none
CC(=O)Oc1cc2cccc(OC(C)=O)c(=O)c2c(OC(C)=O)c1OC(C)=O	GSTO1 inh 67 | GSTO1 inh conf 55
Oc1ccc(-c2csc(-c3ccccc3)n2)cc1O	GSTO1 inh 39 | GSTO1 inh conf inactive
